Pf growth 48h: P. falciparum growth inhibition at 48 hours (one generation); hit rate 5.9% among 310,000; P. falciparum luciferase growth in erythrocytes, 48 h; Potency, µM (series often up to 28.7 µM), inactives show top-dose activity change, negative = inhibition, actives largely listed as inhibitors; AID 504832; note: potency is the fitted concentration of half-maximal effect
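First compound was added to culture medium, then infected red cells at 0.1% parasitemia and 2% hematocrit (final). After incubation at 37 C under 5% CO2, luciferase detection reagent was dispensed and light output recorded.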
HCV inh: inhibitors of hepatitis C virus infection | Huh7.5.1 HCVcc-Cre infection, luciferase reporter, 44 h | Potency, µM (highest dose often 41.8 µM), for inactives: top-dose activity change, negative = inhibition, hits mostly inhibitors | hit rate 3.4% among 340,000 | AID 651820; note: potency is the fitted concentration of half-maximal effect
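Infectious HCVcc-Cre (~0.5 moi) was added to cells just after compound, with cells seeded 4 h earlier at 1,000 per well. Luciferase activity after 44 h culture reported infection; substrate was incubated 15 min at room temperature before reading.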
Lassa entry inh: Lassa virus entry inhibition | Lassa virus pseudotype entry inhibition, cell reporter | Potency, µM (doses to about 37.9 µM), without a hit: at the highest dose activity change, negative = inhibition, actives largely listed as inhibitors | hit rate 1.2% among 300,000 | AID 540256; calls by dose curve; tested in HEK293 cells; note: potency is the fitted concentration of half-maximal effect; nearly all actives have a fitted effect of over 50% in size
Marburg entry inh: inhibitors of Marburg virus binding or cell entry; hit rate 1.8% among 300,000; Potency, µM (doses to about 37.8 µM), without a hit: at the highest dose activity change, negative = inhibition, most hits filed as inhibitors; Marburg virus pseudotyped entry inhibition, cell reporter; calls by dose curve; tested in HEK293 cells; note: potency is the fitted concentration of half-maximal effect
Pf growth 96h: P. falciparum growth inhibition at 96 hour, primary screen for plastid delayed-death inhibitors | hit rate 6.9% among 320,000 | P. falciparum luciferase reporter growth, 96 h | Potency, µM (highest dose often 28.7 µM), for inactives: top-dose activity change, negative = inhibition, most hits filed as inhibitors; note: potency is the fitted concentration of half-maximal effect
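P. falciparum expressing integrated firefly luciferase grown in erythrocytes (2% hematocrit, 0.05% parasitemia final) with compounds for 96 hours at 37 C, 5% CO2. Growth inhibition read as loss of luminescence after adding luciferase detection reagent.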
HCMV antiviral: inhibitors of human cytomegalovirus; activity change, negative = inhibition, % at 57.5 µM; hit rate 4.5% among 410,000; HFF cells, HCMV-luciferase reporter, 72 h; active compounds read low; in the data active = activity change below about -60%; inconclusive = no clear call, values can overlap the other calls; inactive = above about -39%
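HFF cells seeded 16 h at 37C, treated with compounds, infected with luciferase-reporter HCMV at MOI 1 PFU/cell; luciferase read at 72 h post infection, normalized to buffer-only and Salinomycin controls.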
Active calls of the source: *; ? = inconclusive; . = no result shown; + = active, no number; [ ] = remark or other dose. Shown are actives, neighbours in structure and some others; about 14% of the full set was active somewhere. Unless noted, calls come from the whole dose curve; as a rule, active = well fitted inhibition curve with a large enough effect; inconclusive = small, poorly fitted or top-dose-only effect, or another doubt; inactive = no such curve, though single readings can be large or run the other way. % is set by controls: 0 for no effect and ±100 for the full control effect.

SMILES | Pf growth 48h | HCV inh | Lassa entry inh | Marburg entry inh | Pf growth 96h | HCMV antiviral
Cc1ccc2c(c1)C1CN(C)CCC1N2C(=O)Nc1ccc(Cl)cc1 (stereo not drawn) | 10.4µM* | -28.1% | ? | ? | 10.4µM* | -9.8
Cc1cc(Nc2ccc(Br)cc2)nc(-c2ccccc2O)n1 | 96.5% | 12.6µM* | . | . | -9.9% | 5.6
CCOC(=O)C1(CCOc2ccccc2)CCN(Cc2ccc(C)s2)CC1 | 13.1µM* | ? | ? | ? | 10.4µM* | -82.0*
COc1ccc(CCNCC2C(Oc3ccc(Cl)cc3)C(=O)N2c2ccccc2C)cc1OC (stereo not drawn) | ? | ? | 4.6%[46.1 µM] | 11.2µM* | ? | ?
COc1ccccc1N1CCN(CCCCCCOc2ccc(F)cc2)CC1 | ? | ? | ? | 17.8µM* | ? | ?
CCN1C(=O)/C(=C\c2ccncc2)SC1=Nc1ccc(C)c(C)c1 | ? | -21.1% | 8.5% | ? | 1.85µM* | 45.9
COc1cc(/C=C2\SC(=Nc3ccc(O)cc3)NC2=O)cc(OC)c1OC | ? | 3.98µM* | ? | ? | ? | -3.5
CCOc1ccc(S(=O)(=O)NCCC(=O)NC2CCC(C)CC2)cc1 (stereo not drawn) | . | -5.9% | 1.0%[46.1 µM] | ? | . | -8.3
O=C(Nc1ccc(O)cc1)c1cc(S(=O)(=O)N2CCCC2)ccc1Cl | -13.9% | -24.8% | -1.9% | ? | -25.5% | -97.0*
CCOC(=O)CNC(=O)CSc1ncnc2c1cnn2-c1ccc(Cl)cc1 | 17.8% | 9.9% | 6.7% | 26.8%[46.1 µM] | . | 21.2
CN1C(=O)CN(CCN2CC(=O)N(C)C(=O)C2)CC1=O | . | . | . | . | . | 18.4
O=C(CC(=O)Nc1ccccc1F)Nc1ccc2nc3n(c(=O)c2c1)CCCCC3 | . | . | 12.0%[46.1 µM] | 8.4%[46.1 µM] | . | -11.1
CCCCN(CCCNC(=O)c1cc(Nc2ccc(OC)c(OC)c2)nc2ccccc12)c1ccccc1 | . | . | 8.6%[46.1 µM] | -1.0%[46.1 µM] | . | -9.4
CCOC(=O)C1(CCOc2ccccc2)CCN(Cc2cccc(-n3cccn3)c2)CC1 | ? | 12.6µM* | ? | ? | 10.4µM* | -39.1
COc1ccccc1CC(=O)NCc1csc(-c2cccs2)n1 | 97.8% | -12.5% | -27.0% | 0.9%[14.2 µM] | 95.4% | 18.5
CC1(c2nnc(Cc3ccccc3)o2)CC(c2ccccc2Br)=NO1 (stereo not drawn) | 12.3% | 0.5% | . | . | 33.2% | -0.1
CC(C)CC1Nc2ncnc(N3CCN(c4ccccn4)CC3)c2N(Cc2ccc(Br)cc2)C1=O (stereo not drawn) | 7.38µM* | 25.1µM* | . | . | 8.28µM* | 1.3
Cc1ccc(-c2cc(C(=O)N/N=C/c3ccccc3O)n[nH]2)o1 | 5.22µM* | ? | ? | ? | ? | 26.3
CCN1C(=O)C(=Cc2cccc(OC)c2Oc2ccc([N+](=O)[O-])cc2[N+](=O)[O-])SC1=S | 5.22µM* | 4.4% | ? | ? | 10.4µM* | -6.0
CCN(C/C=C/c1ccccc1OC)Cc1ccccc1 | 6.4% | -4.6% | -5.3%[46.1 µM] | ? | 108.8% | -12.4
Cc1c(Cl)cccc1NC(=S)N1CCCN(Cc2ccccc2F)C1 | ? | 0.9% | ? | 10µM* | ? | -8.6
COC(=O)CNC(c1ccccc1)c1cc(Br)ccc1NC(=O)CNC(=O)OCc1ccccc1 (stereo not drawn) | ? | -29.8% | ? | ? | ? | .
CCc1ccc(N=C2NC(=O)/C(=C/c3ccc(OCC(=O)O)c(OC)c3)S2)cc1 | -13.8% | -10.8% | . | . | ? | 8.3
COc1cccc(CN2CCCCC2c2cccnc2)c1 (stereo not drawn) | ? | -5.1% | -0.8% | -1.7% | 9.9% | 15.2
COc1cc2nc(Nc3cccc(C)c3)nc(N)c2cc1OC | . | . | 2.5%[46.1 µM] | ? | . | -27.2
SMILES | Pf growth 48h | HCV inh | Lassa entry inh | Marburg entry inh | Pf growth 96h | HCMV antiviral
Cc1cc(C)nc(NC(=O)CN2C(=O)c3ccccc3S2(=O)=O)n1 | -15.8% | -5.3% | -10.0% | 0.0% | 4.2% | 55.8
COc1cc2nc(N(C)C)nc(N)c2cc1OC | ? | ? | -15.4% | ? | 8.3% | -93.6*
CCc1ccc2c(CN3CCc4cc(OC)c(OC)cc4C3)cc(=O)oc2c1 | -25.3% | ? | -0.2% | 6.6% | ? | 68.4
O=S(=O)(NC1CCCCC1N1CCN(c2ccc(F)cc2)CC1)c1ccccc1 (stereo not drawn) | ? | ? | . | . | -19.5% | +
CCC(=O)Nc1cc(C(C)(C)C)ccc1C(C)=O | -6.5% | 10µM* | 3.4% | -17.7% | -16.2% | -9.8
CCO[C@H](c1cc(OC)cc([N+](=O)[O-])c1OC)[C@H](C)/C=C\CC(=O)OC | . | . | . | 1.4%[14.2 µM] | . | .
CCCCN(C/C=C/c1ccccc1OC)Cc1ccccc1 | ? | 3.2% | -16.2% | ? | 8.28µM* | 3.2
CCOC(=O)c1cc2oc(C(c3nnnn3C3CCCCC3)N3CCOCC3)cc2[nH]1 (stereo not drawn) | 9.28µM* | -23.0% | ? | ? | 9.28µM* | 14.7
COc1ccc(C=C2CS(=O)(=O)CC(=Cc3ccc(OC)cc3)C2=O)cc1 | . | . | . | . | . | -99.2*
Nc1ccc(N2CCN(CCCCN3C(=O)C4CCCN4C3=O)CC2)cc1 (stereo not drawn) | 5.5% | -37.4% | 14.5% | 3.16µM* | 14.5% | -10.7
Cc1cccc(-c2noc(CSc3nc(-c4ccc(F)cc4)cc(=O)[nH]3)n2)c1 | . | . | 4.3%[46.1 µM] | . | . | 0.0
CCCc1nnc(NC(=O)CCC(=O)N2CCN(CCOC(c3ccccc3)c3ccccc3)CC2)s1 | 10.4µM* | -1.9% | 1.9% | ? | ? | 8.7
CCc1ccc(N2C(=O)CN(Cc3ccc(OC)c(OC)c3)C2=S)cc1 | ? | ? | ? | -6.1% | 44.6% | ?
COc1ccc(C)cc1Nc1nc(N)c2ccccc2n1 | ? | ? | -17.5%[46.1 µM] | ? | ? | 19.0
Cc1ccc(C(=O)N2CCn3c(nnc3C(=O)NCC3CC3)C2)cc1F | . | . | . | . | . | -9.5
Cc1cccc(NC(=O)c2ccc([N+](=O)[O-])cc2Cl)n1 | 35.5% | -5.9% | 14.7% | 10.3% | ? | 19.1
O=C(Cc1ccc(NC(=O)N2CCCCc3ccccc32)cc1)NCc1cccc(Br)c1 | . | . | -16.4%[46.1 µM] | . | . | 0.4
Cc1c2cnn(-c3ccccc3)c(=O)c2c(C)n1CCCC(=O)N1CCN(c2ncccn2)CC1 | ? | ? | 23.2% | -15.3% | ? | -5.1
O=C(CCS(=O)(=O)c1ccccc1)Nc1nc(-c2ccccn2)cs1 | . | ? | . | . | . | -103.2*
Nn1c(COc2ccccc2F)nnc1SCC(=O)NC1CC1 | 0.0% | 18.8% | -3.4% | 18.1% | 43.1% | -17.7

Compound activity from PubChem BioAssay.
